Test results: PubChem BioAssay AID1159580 (chemical genetic matrix, 2015)
Screen size: about 5,500 compounds; about 2,000 (36%) were called active. Another 18% or so got no clear call; they are omitted. No stated cut-off is given here; in the data, active means normalized growth mostly below about 0.91 (no sharp cut-off); inconclusive means no clear call, values can overlap the other calls; inactive means mostly above about 0.92. Some of the results follow.

Assay: chemical genetic growth profiling, strain panel (AID 1159580);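 further: tested at 20 µM; growth read once vehicle control cultures reached saturation at 30 °C; 1 = growth at the plate median or of vehicle wells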
Conditions: growth OD

Measured: normalized growth

Oc1c(Cl)cc(Cl)c2cccnc12
active: S. cerevisiae deletion strains, locus YJR066W, strain TOR1, stronger effect = lower value -0.00116 | S. cerevisiae deletion strains, locus YJR075W, strain HOC1, stronger effect = lower value 0.0672 | S. cerevisiae deletion strains, locus YKL009W, strain mrt4, stronger effect = lower value 0.092 | S. cerevisiae deletion strains, locus YKL068W, stronger effect = lower value 0.0598 | S. cerevisiae deletion strains, locus YKL085W, strain MDH1 (second series), stronger effect = lower value 0.057 | S. cerevisiae deletion strains, locus YKL085W, strain MDH1, stronger effect = lower value 0.057 | S. cerevisiae deletion strains, locus YKL160W, strain elf1, stronger effect = lower value 0.067 | S. cerevisiae deletion strains, locus YKL190W, strain CNB1, stronger effect = lower value 0.0458 | S. cerevisiae deletion strains, locus YKR001C, strain vps1, stronger effect = lower value 0.0676 | S. cerevisiae deletion strains, locus YKR026C, strain gcn3, stronger effect = lower value 0.0676 | S. cerevisiae deletion strains, locus YKR091W, strain srl3, stronger effect = lower value 0.0658 | S. cerevisiae deletion strains, locus YLL001W, strain dnm1, stronger effect = lower value 0.0628 | S. cerevisiae deletion strains, locus YLL026W, stronger effect = lower value 0.0652 | S. cerevisiae deletion strains, locus YLL041C, strain sdh2, stronger effect = lower value 0.0595 | S. cerevisiae deletion strains, locus YLR027C, strain aat2, stronger effect = lower value 0.0596 | S. cerevisiae deletion strains, locus YLR039C, strain RIC1, stronger effect = lower value 0.0746 | S. cerevisiae deletion strains, locus YLR058C, strain SHM2, stronger effect = lower value 0.0468 | S. cerevisiae deletion strains, locus YLR102C, strain apc9, stronger effect = lower value 0.0634 | S. cerevisiae deletion strains, locus YLR113W, strain HOG1, stronger effect = lower value 0.152 | S. cerevisiae deletion strains, locus YLR221C, strain rsa3, stronger effect = lower value 0.0659 | S. cerevisiae deletion strains, locus YLR258W, strain gsy2, stronger effect = lower value 0.0626 | S. cerevisiae deletion strains, locus YLR262C, strain YPT6 (second series), stronger effect = lower value 0.0862 | S. cerevisiae deletion strains, locus YLR262C, strain YPT6, stronger effect = lower value 0.0908 | S. cerevisiae deletion strains, locus YLR268W, strain sec22, stronger effect = lower value 0.0715 | S. cerevisiae deletion strains, locus YLR320W, strain mms22, stronger effect = lower value 0.0895 | S. cerevisiae deletion strains, locus YLR330W, strain CHS5, stronger effect = lower value 0.0519 | S. cerevisiae deletion strains, locus YLR342W, strain FKS1 (second series), stronger effect = lower value 0.0706 | S. cerevisiae deletion strains, locus YLR342W, strain FKS1, stronger effect = lower value 0.068 | S. cerevisiae deletion strains, locus YLR357W, strain rsc2, stronger effect = lower value 0.116 | S. cerevisiae deletion strains, locus YLR370C, strain arc18, stronger effect = lower value 0.0682 | S. cerevisiae deletion strains, locus YLR371W, strain rom2, stronger effect = lower value 0.0693 | S. cerevisiae deletion strains, locus YLR384C, strain iki3, stronger effect = lower value 0.0654 | S. cerevisiae deletion strains, locus YLR418C, strain cdc73, stronger effect = lower value 0.106 | S. cerevisiae deletion strains, locus YML016C, strain PPZ1, stronger effect = lower value 0.0467 | S. cerevisiae deletion strains, locus YML032C, strain rad52, stronger effect = lower value 0.0695 | S. cerevisiae deletion strains, locus YML120C, strain ndi1, stronger effect = lower value 0.0608 | S. cerevisiae deletion strains, locus YML124C, strain tub3, stronger effect = lower value 0.0633 | S. cerevisiae deletion strains, locus YMR058W, strain fet3, stronger effect = lower value 0.0638 | S. cerevisiae deletion strains, locus YMR078C, strain ctf18, stronger effect = lower value 0.0725 | S. cerevisiae deletion strains, locus YMR125W, strain sto1, stronger effect = lower value 0.0693 | S. cerevisiae deletion strains, locus YMR129W, stronger effect = lower value 0.0704 | S. cerevisiae deletion strains, locus YMR205C, strain PFK2, stronger effect = lower value 0.087 | S. cerevisiae deletion strains, locus YMR223W, strain ubp8, stronger effect = lower value 0.0733 | S. cerevisiae deletion strains, locus YMR231W, strain pep5, stronger effect = lower value 0.0731 | S. cerevisiae deletion strains, locus YMR263W, strain SAP30, stronger effect = lower value 0.057 | S. cerevisiae deletion strains, locus YMR307W, strain GAS1, stronger effect = lower value 0.101 | S. cerevisiae deletion strains, locus YNL067W, strain RPL9B, stronger effect = lower value 0.0516 | S. cerevisiae deletion strains, locus YNL071W, strain lat1, stronger effect = lower value 0.0698 | S. cerevisiae deletion strains, locus YNL128W, strain TEP1, stronger effect = lower value 0.0643 | S. cerevisiae deletion strains, locus YNL153C, strain GIM3, stronger effect = lower value 0.0512 | S. cerevisiae deletion strains, locus YNL183C, strain NPR1, stronger effect = lower value -0.00339 | S. cerevisiae deletion strains, locus YNL209W, strain ssb2, stronger effect = lower value 0.0648 | S. cerevisiae deletion strains, locus YNL233W, strain BNI4, stronger effect = lower value 0.0545 | S. cerevisiae deletion strains, locus YNL248C, strain rpa49, stronger effect = lower value 0.0607 | S. cerevisiae deletion strains, locus YNL250W, strain rad50, stronger effect = lower value 0.0707 | S. cerevisiae deletion strains, locus YNL271C, strain bni1, stronger effect = lower value 0.0672 | S. cerevisiae deletion strains, locus YNL298W, strain CLA4, stronger effect = lower value 0.0667 | S. cerevisiae deletion strains, locus YNL307C, strain MCK1, stronger effect = lower value 0.0744 | S. cerevisiae deletion strains, locus YNL322C, strain KRE1 (second series), stronger effect = lower value 0.0728 | S. cerevisiae deletion strains, locus YNL322C, strain KRE1, stronger effect = lower value 0.0468 | S. cerevisiae deletion strains, locus YNR049C, strain mso1, stronger effect = lower value 0.0631 | S. cerevisiae deletion strains, locus YNR052C, strain pop2, stronger effect = lower value 0.0629 | S. cerevisiae deletion strains, locus YOL006C, strain TOP1, stronger effect = lower value 0.108 | S. cerevisiae deletion strains, locus YOL147C, strain pex11, stronger effect = lower value 0.0586 | S. cerevisiae deletion strains, locus YOR001W, strain rrp6, stronger effect = lower value 0.072 | S. cerevisiae deletion strains, locus YOR061W, strain CKA2, stronger effect = lower value 0.045 | S. cerevisiae deletion strains, locus YOR069W, strain VPS5, stronger effect = lower value 0.046 | S. cerevisiae deletion strains, locus YOR070C, strain gyp1, stronger effect = lower value 0.0611 | S. cerevisiae deletion strains, locus YOR080W, strain dia2, stronger effect = lower value 0.0794 | S. cerevisiae deletion strains, locus YOR083W, strain WHI5, stronger effect = lower value 0.0648 | S. cerevisiae deletion strains, locus YOR106W, strain vam3, stronger effect = lower value 0.0647 | S. cerevisiae deletion strains, locus YOR136W, strain idh2, stronger effect = lower value 0.0779 | S. cerevisiae deletion strains, locus YOR144C, strain elg1, stronger effect = lower value 0.0585 | S. cerevisiae deletion strains, locus YOR184W, strain ser1, stronger effect = lower value 0.0845 | S. cerevisiae deletion strains, locus YOR231W, strain MKK1, stronger effect = lower value 0.105 | S. cerevisiae deletion strains, locus YOR265W, strain rbl2, stronger effect = lower value 0.0654 | S. cerevisiae deletion strains, locus YOR270C, strain vph1, stronger effect = lower value 0.0804 | S. cerevisiae deletion strains, locus YOR290C, strain snf2, stronger effect = lower value 0.062 | S. cerevisiae deletion strains, locus YOR316C, strain cot1, stronger effect = lower value 0.0632 | S. cerevisiae deletion strains, locus YPL051W, strain arl3, stronger effect = lower value 0.0645 | S. cerevisiae deletion strains, locus YPL055C, strain LGE1, stronger effect = lower value 0.0675 | S. cerevisiae deletion strains, locus YPL078C, strain atp4, stronger effect = lower value 0.0648 | S. cerevisiae deletion strains, locus YPL106C, strain sse1, stronger effect = lower value 0.0892 | S. cerevisiae deletion strains, locus YPL240C, strain hsp82, stronger effect = lower value 0.0586 | S. cerevisiae deletion strains, locus YPL241C, strain CIN2, stronger effect = lower value 0.0475 | S. cerevisiae deletion strains, locus YPL256C, strain CLN2, stronger effect = lower value 0.126 | S. cerevisiae deletion strains, locus YPR119W, strain clb2, stronger effect = lower value 0.0705 | S. cerevisiae deletion strains, locus YPR141C, strain kar3, stronger effect = lower value 0.0755 | S. cerevisiae deletion strains, locus YPR163C, strain tif3, stronger effect = lower value 0.074 | S. cerevisiae deletion strains, locus YPR167C, strain met16, stronger effect = lower value 0.0659 | S. cerevisiae deletion strains, strain wtn01, stronger effect = lower value 0.0707 | S. cerevisiae strains, strain wild type, stronger effect = lower value 0.0471
